# Source: PubChem BioAssay (EPA / NIEHS)
# Records with an inconclusive call do not appear. The source made the active and inactive calls. The calls were made as follows, unless noted: active = hit-call score of the fitted dose curve at least 0.9, where 1 is the maximum; inactive = score below 0.9.
# Key:
# [1] = CCTE_Shafer_MEA_acute_per_network_burst_spike_number_mean: CCTE's Neural Acute Assay for Average Number of Spikes in a Network Burst, Shafer Lab (AID 2284019);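 as to AC50: curve fitted for loss of signal so actives reduce spikes per network burst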
# In short: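 Rat primary cortical neurons on 48-well MEA at DIV 13 or 15, 37 C; compounds 0.03-40 uM, at least three wells each. 40-min baseline then 40-min exposure recording; percent change in mean spikes per network burst.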
# [2] = CCTE_Shafer_MEA_acute_per_network_burst_spike_number_std: CCTE's Neural Acute Assay for Standard Deviation of Number of Spikes in a Network Burst, Shafer Lab (AID 2284020);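 also: fitted for decrease in spike-number SD versus DMSO so actives lower it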
# In short: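 Rat primary cortical neurons on 48-well MEA (16 electrodes/well), treated DIV 13 or 15 at 0.03-40 uM, ≥3 wells per compound. 40 min recordings at 37 C before and after dosing; value is percent change in network-burst spike-number SD, negative direction vs DMSO.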
# [3] = CCTE_Shafer_MEA_acute_per_network_burst_electrodes_number_mean: CCTE's Neural Acute Assay for Mean Number of Electrodes in a Network Burst, Shafer Lab (AID 2284021);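 also: curves fitted for decreases only so hits reduce electrodes per burst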
# In short: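 Primary rat cortical networks, mwMEA, 37 C. 20 min stabilization, 40 min baseline, compound 0.03-40 uM, 40 min re-record. Wells need >=10 active electrodes; percent change per well, negative fitting direction.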
# [4] = CCTE_Shafer_MEA_acute_network_burst_percentage: CCTE's Neural Acute Assay for Percentage of Network Bursts, Shafer Lab (AID 2284022);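 also: curves fitted for loss so actives lower network burst percentage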
# In short: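 Readout is the fraction of spikes falling in network bursts, expressed as per-well percent change from a 40-min pre-exposure baseline. Primary rat cortical neurons on MEA were exposed to 0.03-40 uM compound on DIV 13 or 15 and recorded for 40 min at 37 C.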
# [5] = CCTE_Shafer_MEA_acute_cross_correlation_area: CCTE's Neural Acute Assay for Area of Cross Correlation, Shafer Lab (AID 2284024);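 also: area under pooled inter-electrode spike cross-correlation near zero lag as percent change from own baseline; curves fitted for loss of cross-correlation area so actives lower synchrony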
# In short: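 Plates equilibrated 20 min at 37 C, then 40 min baseline was recorded, compound was added (0.03-40 uM), and a further 40 min was recorded. Wells needed ≥10 active electrodes (≥5 spikes/min) on exposure day.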
# [6] = CCTE_Shafer_MEA_acute_cross_correlation_HWHM: CCTE's Neural Acute Assay for Cross Correlation at Half Width at Half Maximum, Shafer Lab (AID 2284026);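 also: percent change per well from pre-dose baseline in spike cross-correlogram half width; hits are a decrease in cross-correlogram half width relative to DMSO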;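 as to outcome: spontaneous network firing of rat primary cortical neurons on multiwell microelectrode arrays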
# In short: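 Rat cortical neuron cultures on microelectrode arrays were equilibrated 20 min at 37 C, recorded 40 min at baseline, then 40 min after compound addition (0.03-40 uM, ≥3 wells). Spikes were detected at 8x rms noise after 300-5000 Hz band-pass filtering.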
# [7] = CCTE_Shafer_MEA_acute_synchrony_index: CCTE's Neural Acute Assay for Synchrony, Shafer Lab (AID 2284027);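 also: network synchrony index of spontaneous spiking in primary rat cortical neurons on MEAs; fitted for loss of signal so actives lower synchrony relative to DMSO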
# In short: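 Spontaneous firing of mature rat cortical networks is captured extracellularly on microelectrode arrays at 37 C, with wells needing ≥10 active electrodes. Each compound (0.03-40 uM) is judged by the change in synchrony index from baseline over 40 min.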
# [8] = target: Estrogen receptor (Homo sapiens) (UniProt P03372); assay: CCTE_Deisenroth_AIME_96WELL_LUC_Active: CCTE's 96-well Estrogen Receptor Transactivation Assay with AIME metabolic competence (ERTA luciferase; metabolism positive), Deisenroth Lab (AID 2284023; active = hit-call score of the fitted dose curve at least 0.9, where 1 is the maximum)
# Sequence of Estrogen receptor (Homo sapiens) (P03372 whole entry, looked up): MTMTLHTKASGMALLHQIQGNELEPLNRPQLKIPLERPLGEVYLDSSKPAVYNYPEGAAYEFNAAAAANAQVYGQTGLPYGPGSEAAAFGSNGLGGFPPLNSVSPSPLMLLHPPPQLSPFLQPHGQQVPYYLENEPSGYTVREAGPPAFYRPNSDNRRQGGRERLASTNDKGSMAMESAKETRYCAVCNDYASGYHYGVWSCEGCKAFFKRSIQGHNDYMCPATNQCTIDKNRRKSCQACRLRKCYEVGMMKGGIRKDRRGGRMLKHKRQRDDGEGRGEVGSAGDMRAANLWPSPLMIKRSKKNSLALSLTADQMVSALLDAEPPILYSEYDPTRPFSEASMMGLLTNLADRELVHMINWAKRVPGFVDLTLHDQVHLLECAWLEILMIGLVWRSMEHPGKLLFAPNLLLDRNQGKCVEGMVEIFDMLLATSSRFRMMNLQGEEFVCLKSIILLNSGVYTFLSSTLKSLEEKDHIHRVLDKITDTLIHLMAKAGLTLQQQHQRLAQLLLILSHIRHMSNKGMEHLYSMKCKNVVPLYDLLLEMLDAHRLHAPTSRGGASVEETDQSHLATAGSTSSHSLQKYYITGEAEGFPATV
# In short: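 Chemicals pre-incubated 2 h with alginate-immobilized phenobarbital/beta-naphthoflavone-induced male Sprague Dawley rat liver S9, then medium transferred to VM7Luc4E2 cells for 24 h luciferase read-out. 10-point series 0.002 - 200 uM; fitted relative to 17beta-estradiol.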
# [9] = target: Estrogen receptor (Homo sapiens) (UniProt P03372); assay: CCTE_Deisenroth_AIME_96WELL_LUC_Inactive: CCTE's 96-well Estrogen Receptor Transactivation Assay without AIME metabolic competence (ERTA luciferase; metabolism negative), Deisenroth Lab (AID 2284025; active = hit-call score of the fitted dose curve at least 0.9, where 1 is the maximum)
# In short: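 VM7Luc4E2 breast cells, luciferase read 24 h after dosing with medium pre-incubated 2 h on alginate-water lids (metabolism negative). 10-point series 0.002–200 uM, single technical replicate, n≥4; fit relative to 17beta-estradiol.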
# [10] = CCTE_Deisenroth_AIME_96WELL_CTox_Active: Cytotoxicity Assessment (CTOX) in CCTE's 96-well Estrogen Receptor Transactivation Assay with AIME metabolic competence (metabolism positive), Deisenroth Lab (AID 2284028; active = hit-call score of the fitted dose curve at least 0.9, where 1 is the maximum)
# Protocol: CCTE_Deisenroth_AIME_96WELL (AIME metabolism assay) is a cell-based, single-readout assay that uses VM7Luc4E2, a human mammary gland/breast cell line, with measurements taken at 24 hour after chemical dosing in a 96-well plate.CCTE_Deisenroth_AIME_96WELL_CTox_Active is one of four assay components measured or calculated from the CCTE_Deisenroth_AIME_96WELL assay. It is designed to make measurements of a protease substrate, a type of viability indicator, as detected with substrate cleavage to a fluorescent probe in living cells.CCTE_Deisenroth_AIME_96WELL_CTox_Active is a component of the CCTE_Deisenroth_AIME_96WELL assay that measures the effect of retroftting the VM7Luc ERTA assay with the Alginate Immobolization of Metabolic Enzymes (AIME) metabolism method. AIME is optimized to impart phase I hepatic metabolism using phenobarbital/beta-naphthoflavone induced hepatic S9 from male Sprague Dawley rats. Parent chemicals are incubated for 2 hours in the AIME assay prior to transfer to the VM7Luc ERTA assay plate. […] This endpoint evaluates cytotoxicity in metabolism positive mode. Using a type of flourescent probe in VM7Luc cells, loss-of-signal activity can be used to understand loss of viability. This assay endpoint, CCTE_Deisenroth_AIME_96WELL_CTox_Active, was analyzed with bidirectional fitting in the ERTA assay. […]
smiles,measurement,setting,value
CC(C)(C)CC(C)(C)c1ccc(O)cc1,outcome,[1],inactive
same,outcome,[2],inactive
same,outcome,[3],inactive
same,outcome,[4],inactive
same,outcome,[5],inactive
same,AC50,[6],36.4 µM (active)
same,outcome,[7],inactive
CC(C)(C)c1cc(O)ccc1O,outcome,[1],inactive
same,AC50,[2],20 µM (active)
same,outcome,[3],inactive
same,outcome,[4],inactive
same,outcome,[5],inactive
same,AC50,[6],29.3 µM (active)
same,AC50,[7],29.9 µM (active)
O=C(OC1CCCCC1)c1ccccc1C(=O)OC1CCCCC1,AC50,[8],20.5 µM (active)
same,AC50,[9],10.1 µM (active)
same,outcome,[10],inactive
O=C1C2(Cl)C3(Cl)C4(Cl)C(Cl)(Cl)C5(Cl)C3(Cl)C1(Cl)C5(Cl)C24Cl (stereo unspecified),outcome,[1],inactive
same,AC50,[2],9.39 µM (active)
same,outcome,[3],inactive
same,outcome,[4],inactive
same,outcome,[5],inactive
same,AC50,[6],7.01 µM (active)
same,AC50,[7],20 µM (active)
CCC(C)(C)c1ccc(O)c(C(C)(C)CC)c1,AC50,[1],8.12 µM (active)
same,AC50,[2],6.52 µM (active)
same,AC50,[3],20 µM (active)
same,AC50,[4],36.6 µM (active)
same,outcome,[5],inactive
same,AC50,[6],9.83 µM (active)
same,AC50,[7],20 µM (active)
C=C(C)C(=O)[O][Sn]([CH2]CCC)([CH2]CCC)[CH2]CCC,outcome,[1],inactive
same,AC50,[2],0.0933 µM (active)
same,AC50,[3],2.81 µM (active)
same,AC50,[4],0.205 µM (active)
same,AC50,[5],0.0108 µM (active)
same,outcome,[6],inactive
same,AC50,[7],0.116 µM (active)
C=CC#N,outcome,[8],inactive
same,outcome,[9],inactive
ClC1(Cl)C2(Cl)C3(Cl)C4(Cl)C(Cl)(Cl)C5(Cl)C3(Cl)C1(Cl)C5(Cl)C24Cl (stereo unspecified),outcome,[1],inactive
same,outcome,[2],inactive
same,outcome,[3],inactive
same,outcome,[4],inactive
same,outcome,[5],inactive
same,outcome,[6],inactive
same,outcome,[7],inactive
CC(=O)OC(c1ccccc1)C(Cl)(Cl)Cl (stereo unspecified),outcome,[1],inactive
same,outcome,[2],inactive
same,outcome,[3],inactive
same,outcome,[4],inactive
same,outcome,[5],inactive
same,AC50,[6],24.9 µM (active)
same,AC50,[7],26.7 µM (active)
O=C(Nc1ccc2[nH]ccc2c1)c1cc2cc(F)ccc2n1Cc1cccc(F)c1,outcome,[1],inactive
same,outcome,[2],inactive
same,outcome,[3],inactive
same,outcome,[4],inactive
same,outcome,[5],inactive
same,outcome,[6],inactive
same,outcome,[7],inactive
CC(C)(OO)c1ccccc1,outcome,[1],inactive
same,outcome,[2],inactive
same,outcome,[3],inactive
same,outcome,[4],inactive
same,outcome,[5],inactive
same,outcome,[6],inactive
same,outcome,[7],inactive
C[C@]12CCC(=O)C[C@@H]1CC[C@@H]1[C@@H]2CC[C@]2(C)[C@@H](O)CC[C@@H]12,outcome,[1],inactive
same,outcome,[2],inactive
same,outcome,[3],inactive
same,outcome,[4],inactive
same,outcome,[5],inactive
same,AC50,[6],33.3 µM (active)
same,AC50,[7],30.7 µM (active)
CCN1CCC2(CC1)COc1cc3c(cc12)N(C(=O)c1ccc(-c2ccc(-c4nnc(C)o4)cc2C)cc1)CC3,outcome,[1],inactive
same,AC50,[2],30.1 µM (active)
same,outcome,[3],inactive
same,AC50,[4],24.9 µM (active)
same,outcome,[5],inactive
same,AC50,[6],31.2 µM (active)
same,AC50,[7],17.2 µM (active)
COC(=O)Cc1ccccc1,outcome,[1],inactive
same,outcome,[2],inactive
same,outcome,[3],inactive
same,outcome,[4],inactive
same,outcome,[5],inactive
same,outcome,[6],inactive
same,outcome,[7],inactive
CCCCCCCCc1ccc(O)cc1,outcome,[1],inactive
same,outcome,[2],inactive
same,outcome,[3],inactive
same,AC50,[4],3.39 µM (active)
same,outcome,[5],inactive
same,AC50,[6],9.18 µM (active)
same,AC50,[7],20 µM (active)
CC(=O)[O][Hg][c]1ccccc1,AC50,[1],0.331 µM (active)
same,AC50,[2],0.844 µM (active)
same,AC50,[3],0.561 µM (active)
same,AC50,[4],1.3 µM (active)
same,AC50,[5],0.713 µM (active)
same,AC50,[6],33.9 µM (active)
same,AC50,[7],2.02 µM (active)
CC(C)(c1ccccc1)c1ccc(O)c(C(C)(C)c2ccccc2)c1,outcome,[1],inactive
same,outcome,[2],inactive
same,outcome,[3],inactive
same,AC50,[4],28.6 µM (active)
same,outcome,[5],inactive
same,AC50,[6],9.24 µM (active)
same,AC50,[7],6.29 µM (active)
CCC(=O)C(CC(C)N(C)C)(c1ccccc1)c1ccccc1 (stereo unspecified),outcome,[1],inactive
same,outcome,[2],inactive
same,outcome,[3],inactive
same,outcome,[4],inactive
same,AC50,[5],0.062 µM (active)
same,outcome,[7],inactive
O=C(O)C(F)(F)C(F)(F)C(F)(F)C(F)(F)C(F)(F)C(F)(F)C(F)(F)C(F)(F)C(F)(F)C(F)(F)F,outcome,[1],inactive
same,outcome,[2],inactive
same,outcome,[3],inactive
same,outcome,[4],inactive
same,outcome,[5],inactive
same,outcome,[6],inactive
same,outcome,[7],inactive
O=C(O)C(Cl)(Cl)Cl,outcome,[1],inactive
same,outcome,[2],inactive
same,outcome,[3],inactive
same,outcome,[4],inactive
same,outcome,[6],inactive
same,outcome,[7],inactive
CCOP(=S)(OCC)SCSP(=S)(OCC)OCC,outcome,[1],inactive
same,AC50,[2],20 µM (active)
same,AC50,[3],11.8 µM (active)
same,AC50,[4],27 µM (active)
same,outcome,[5],inactive
same,AC50,[6],32.7 µM (active)
same,AC50,[7],24.4 µM (active)
